Compound activity deposited in PubChem by National Center for Advancing Translational Sciences (NCATS).
Rab9 prom act = qHTS Assay for Rab9 Promoter Activators; 320,000 compounds, 2.8% hits; Huh7 Rab9 promoter-luciferase reporter, luminescence, 24 h; Potency, µM (titrated, usually from 9.22 µM), inactives show top-dose activation, negative = inhibition, hits mostly activators; also: % of control where 0% means no effect; nearly all actives have a fitted effect of over 60% in size
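Promoter activation is measured as luciferase luminescence in Huh7 cells stably transfected with a Rab9 promoter–luciferase construct, following 24 h compound exposure at 37 °C and 10 min reagent incubation at ambient temperature.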
FLuc modulator = qHTS profiling assay for firefly luciferase inhibitor/activator using purifed enzyme and Km concentrations of substrates (counterscreen for miR-21 project) | Potency, µM (series often up to 57.5 µM), for the others: at the top dose activity change, negative = inhibition, actives largely listed as inhibitors | 360,000 compounds, 6.9% hits | purified FLuc, Km substrates, luminescence inhibition | AID 588342, 2011 | Luciferin 4-monooxygenase (Photinus pyralis), P08659;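 also: plate controls were vehicle for no effect and reference inhibitor for full effect; nearly all actives have a fitted effect of over 55% in size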
Target sequence (P08659 whole entry, looked up): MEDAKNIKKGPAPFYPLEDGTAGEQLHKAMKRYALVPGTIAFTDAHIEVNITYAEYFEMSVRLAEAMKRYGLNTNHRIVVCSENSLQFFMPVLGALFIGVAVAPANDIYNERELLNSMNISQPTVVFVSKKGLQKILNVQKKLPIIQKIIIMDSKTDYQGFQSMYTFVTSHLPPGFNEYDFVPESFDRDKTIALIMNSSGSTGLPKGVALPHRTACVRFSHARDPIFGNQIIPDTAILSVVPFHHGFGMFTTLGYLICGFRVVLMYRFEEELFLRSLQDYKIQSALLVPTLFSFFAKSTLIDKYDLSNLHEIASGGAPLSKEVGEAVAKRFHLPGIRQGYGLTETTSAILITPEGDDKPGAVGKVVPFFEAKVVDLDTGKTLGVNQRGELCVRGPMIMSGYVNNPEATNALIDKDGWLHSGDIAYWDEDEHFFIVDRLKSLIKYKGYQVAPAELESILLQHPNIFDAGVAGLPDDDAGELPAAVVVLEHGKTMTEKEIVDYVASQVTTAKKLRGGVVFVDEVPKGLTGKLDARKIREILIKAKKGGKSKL
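Purified P. pyralis luciferase (10nM final) with 10uM D-luciferin and 10uM ATP (Km levels) in 50mM Tris acetate pH 7.5, 10mM Mg acetate, 0.01% Tween-20, 0.05% BSA; qHTS 6-point titration, ~60 µM downward; luminescence read.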
ELG1 genotoxic = qHTS screen for small molecules that induce genotoxicity in human embryonic kidney (HEK293T) cells expressing luciferase-tagged ELG1; HEK293T ELG1-luciferase reporter, luminescence, 16 h; Potency, µM (series often up to 46 µM), inactives show at the highest dose activity change, positive = activation, hits mostly activators; 330,000 compounds, 1.3% hits; also: % of control where 0% means no effect; nearly all actives have a fitted effect of over 60% in size
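Luminescence read-out: rising ELG1-luciferase signal, reflecting elevated ELG1 protein under genetic stress, flags genotoxic compounds. Cells were treated for 16 hr at 37 °C before ONE-Glo detection.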
SMN2 splice up = qHTS Assay for Enhancers of SMN2 Splice Variant Expression | 210,000 compounds, 2.8% hits | HEK293 SMN2-luciferase splicing reporter, luminescence, 30-36 h | Potency, µM (series often up to 46.1 µM), for inactives: at the top dose activity change, positive = activation, usual class: activators; also: % of control where 0% means no effect; nearly all actives have a fitted effect of over 55% in size
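qHTS luciferase splicing reporter: luminescence rises when SMN2 exon 7 is included in transfected HEK293 cells. Compound exposure lasted 30-36 h at 37C, with 4.5 mM final sodium butyrate as control, followed by a ONE-Glo read.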
KinaseGlo FLuc = Counterscreen for Luciferase (Kinase-Glo TM) Inhibition; Luciferin 4-monooxygenase (Photuris pensylvanica), Q27757; Kinase-Glo luciferase, ATP luminescence, 8 min; Potency, µM (titrated, usually from 38.3 µM), without a hit: at the highest dose activity change, negative = inhibition, hits mostly inhibitors; 200,000 compounds, 0.28% hits; AID 1379, 2008; also: % is scaled to controls: 0 for no effect and ±100 for the full control effect; nearly all actives have a fitted effect of over 60% in size
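Luminescence was the read-out, taken after 8-minute incubation at ambient temperature. Luciferase turned over luciferin with 10 uM ATP in imidazole pH 7.2 buffer containing KCl, MgCl2, Tween 20 and BSA.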
NPC1 prom act = qHTS Assay for NPC1 Promoter Activators; Huh7 NPC1 promoter luciferase reporter, 24 h; Potency, µM (highest dose often 9.22 µM), without a hit: at the top dose activation, hits mostly activators; 320,000 compounds, 2.4% hits; AID 485313, 2010; also: % of control where 0% means no effect; nearly all actives have a fitted effect of over 60% in size
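Huh7 reporter cells (NPC1 promoter driving luciferase) are dosed with compound for 24 h at 37 °C, 5% CO2; luciferase detection reagent is then added and luminescence measured after 10 min at ambient temperature.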
Starred values were filed as active, the others as inactive; [ ] = another dose, or the depositor's remark. Hits are enriched below; roughly 7.5% of the tested compounds scored in any of these assays. Calls follow the shape of the dose curve; as a rule, active = well fitted curve in the direction sought with a large enough effect; inconclusive = small, poorly fitted or top-dose-only effect, or another doubt; inactive = no such curve, though single readings can be large; an effect the other way counts as inactive or inconclusive. Potency is read from the fitted curve at half-maximal effect.

Screening Cc1ccc2sc(N3CCN(C(=O)C4COc5ccccc5O4)CC3)nc2c1C (stereo not drawn) returned FLuc modulator -1.4%.
`CC(=O)c1ccc(Nc2ccc(-c3ccccc3F)nn2)cc1` gave Rab9 prom act 0.501µM*, FLuc modulator 4.78µM*, ELG1 genotoxic inconclusive, SMN2 splice up 7.08µM*, KinaseGlo FLuc -4.5% and NPC1 prom act 0.708µM*.
For Cc1cc(NC(=O)c2ccccc2C)ccc1NC(=O)c1ccccc1Cl the results were Rab9 prom act 15.9%, FLuc modulator inconclusive, ELG1 genotoxic -5.3% and NPC1 prom act 14.3%.
Screening O=C(NCCN1C(=O)C2C3C=CC(C3)C2C1=O)Nc1cccnc1 (stereo not drawn) returned Rab9 prom act -4.1%, FLuc modulator -3.0%, ELG1 genotoxic 3.9%, SMN2 splice up -24.1%, KinaseGlo FLuc 0.1% and NPC1 prom act 0.7%.
Screening COc1ccccc1-c1nnc(SCc2nc3ccccc3s2)n1C returned Rab9 prom act 23.5%, FLuc modulator inconclusive, ELG1 genotoxic 4.1%, SMN2 splice up 0.4%, KinaseGlo FLuc 0.5% and NPC1 prom act 19.9%.
Screening CCc1nn(CC(=O)NC(C)C)c(=O)c2cc3cc(F)ccc3n12 returned FLuc modulator -0.9% and SMN2 splice up -2.9%.
O=C(Nc1cccc([N+](=O)[O-])c1)c1ccc2ccccc2c1O was read as Rab9 prom act inconclusive, FLuc modulator 0.675µM*, ELG1 genotoxic 15.0% and NPC1 prom act inconclusive.
Screening CC(C)(C)OC(=O)N1CCC(c2c(C(=O)NCCN3CCC(Cc4ccccc4)CC3)cnn2-c2ccccc2)CC1 returned FLuc modulator -2.0%.
CN1CCN(c2ccc(NC(=O)c3cc4ccccc4o3)cc2)CC1 was read as Rab9 prom act 3.55µM*, FLuc modulator 6.01µM*, ELG1 genotoxic 10.3µM* and NPC1 prom act 1.58µM*.
For COc1ccc2oc(=Nc3ccccc3)c(-c3nc4ccccc4[nH]3)cc2c1 the results were Rab9 prom act inconclusive, FLuc modulator 6.01µM*, ELG1 genotoxic 7.31µM*, SMN2 splice up 12.6µM*, KinaseGlo FLuc -7.6% and NPC1 prom act inconclusive.
Screening CCOc1ccc(C(=O)Nc2ccc(N3CCN(C)CC3)cc2)cc1Br returned Rab9 prom act -3.0%, FLuc modulator 6.01µM*, ELG1 genotoxic 10.1%, SMN2 splice up -6.0%, KinaseGlo FLuc -3.4% and NPC1 prom act 27.5%.
`CCCCN1C(=O)/C(=C/C=C2/CC(C)(C)CN2C)SC1=S` gave Rab9 prom act inconclusive, FLuc modulator 9.53µM*, ELG1 genotoxic inconclusive, SMN2 splice up 15.9%, KinaseGlo FLuc 0.3% and NPC1 prom act 27.6%.
Cc1ccc(S(=O)(=O)/N=C(/Sc2ccccc2C(=O)O)c2ccccc2)cc1 was read as Rab9 prom act 2.4%, FLuc modulator -4.0%, ELG1 genotoxic 1.5% and NPC1 prom act -0.6%.
`Cc1ccc(-c2cc3ccccc3nc2N2CCCC2)cc1` gave Rab9 prom act -0.2%, FLuc modulator -1.9%, ELG1 genotoxic -1.9%, SMN2 splice up -32.3%, KinaseGlo FLuc 1.7% and NPC1 prom act -2.8%.
Screening Cc1ccc(C(=O)COC(=O)c2cc(Cl)nc3ccccc23)cc1 returned Rab9 prom act 0.7%, FLuc modulator 10.7µM*, ELG1 genotoxic 1.7%, SMN2 splice up 1.3%, KinaseGlo FLuc -1.4% and NPC1 prom act -1.3%.
For O=C(C1CC(c2ccc(F)cc2)=NO1)N1CCCCC1 (stereo not drawn) the results were Rab9 prom act inconclusive, FLuc modulator 15.1µM*, ELG1 genotoxic inconclusive, SMN2 splice up 28.2µM*, KinaseGlo FLuc -3.0% and NPC1 prom act 3.16µM*.
Screening Cc1ccc(C(=O)Nc2nccs2)cc1 returned Rab9 prom act 2.24µM*, FLuc modulator 8.49µM*, ELG1 genotoxic inconclusive, SMN2 splice up 10µM*, KinaseGlo FLuc -14.7% and NPC1 prom act 2.82µM*.
`Cn1nc(C(=O)NCc2ccccc2)c2ccccc2c1=O` gave Rab9 prom act 9.1%, FLuc modulator -0.7%, ELG1 genotoxic inconclusive, SMN2 splice up 7.9%, KinaseGlo FLuc 1.3% and NPC1 prom act -0.3%.
For COC(=O)c1sccc1S(=O)(=O)N(CC(=O)Nc1c(C)cccc1C)c1ccc(C)c(C)c1 the results were FLuc modulator 1.1%.
C=CCSC1=N/C(=C\c2ccc(C(=O)O)cc2)C(=O)S1 was read as Rab9 prom act 0.0%, FLuc modulator 10.7µM*, ELG1 genotoxic 1.3%, SMN2 splice up 16.9%, KinaseGlo FLuc -1.5% and NPC1 prom act 0.4%.
Screening CCc1ccc2oc(C(=O)N(Cc3ccc(N(C)C)cc3)Cc3ccco3)c(C)c2c1 returned FLuc modulator -14.3% and SMN2 splice up -11.4%.
Nc1cccc2c1C(=O)N(C(=O)/C=C/c1ccc(F)cc1)C2=O was read as Rab9 prom act -10.7%, FLuc modulator 10.7µM*, ELG1 genotoxic 12.2%, SMN2 splice up -3.1%, KinaseGlo FLuc -1.9% and NPC1 prom act -5.0%.
`CCC(C)NC(=O)C(=O)Nc1c2c(nn1-c1ccccc1)CS(=O)(=O)C2` (stereo not drawn) gave FLuc modulator -5.0%.
For Cc1cccc(C)c1OCc1cc(C(=O)N2CCC(c3ccncc3)CC2)no1 the results were Rab9 prom act 0.7%, FLuc modulator 13.5µM*, ELG1 genotoxic 9.7% and NPC1 prom act 5.7%.
Screening C[C@@H](CNC1CCCCC1)OC(=O)c1ccccc1 returned SMN2 splice up -16.4%[20.6 µM] and KinaseGlo FLuc 0.6%[17.1 µM].
Screening Cc1cccc(NC(=O)c2cc(S(=O)(=O)NCCc3ccccc3)ccc2F)c1C returned FLuc modulator 4.6%.
`C/C(=N\NC(=O)C1CC1)c1cccc(NC(=O)c2cccc(Cl)c2)c1` gave Rab9 prom act 2.3%, FLuc modulator inconclusive, ELG1 genotoxic 0.0%, SMN2 splice up 21.6%, KinaseGlo FLuc 3.5% and NPC1 prom act 2.6%.
Screening CCC(=O)Nc1cccc(-c2cn3ccccc3n2)c1 returned Rab9 prom act inconclusive, FLuc modulator 10.7µM*, ELG1 genotoxic 12.0%, SMN2 splice up inconclusive, KinaseGlo FLuc -0.2% and NPC1 prom act inconclusive.
